TRPV1 PAM = human TRPV1 potentiation; Q8NER1; TRPV1-expressing cells, Fluo-8 calcium influx, capsaicin EC20 potentiation; potentiation, % at 8.33 µM; hit rate 0.02% among 320,000; AID 540277; in the data active means potentiation above about 80%; inconclusive means between about 30% and that limit; further: 0% is about no effect
Target sequence (Q8NER1 whole entry, looked up): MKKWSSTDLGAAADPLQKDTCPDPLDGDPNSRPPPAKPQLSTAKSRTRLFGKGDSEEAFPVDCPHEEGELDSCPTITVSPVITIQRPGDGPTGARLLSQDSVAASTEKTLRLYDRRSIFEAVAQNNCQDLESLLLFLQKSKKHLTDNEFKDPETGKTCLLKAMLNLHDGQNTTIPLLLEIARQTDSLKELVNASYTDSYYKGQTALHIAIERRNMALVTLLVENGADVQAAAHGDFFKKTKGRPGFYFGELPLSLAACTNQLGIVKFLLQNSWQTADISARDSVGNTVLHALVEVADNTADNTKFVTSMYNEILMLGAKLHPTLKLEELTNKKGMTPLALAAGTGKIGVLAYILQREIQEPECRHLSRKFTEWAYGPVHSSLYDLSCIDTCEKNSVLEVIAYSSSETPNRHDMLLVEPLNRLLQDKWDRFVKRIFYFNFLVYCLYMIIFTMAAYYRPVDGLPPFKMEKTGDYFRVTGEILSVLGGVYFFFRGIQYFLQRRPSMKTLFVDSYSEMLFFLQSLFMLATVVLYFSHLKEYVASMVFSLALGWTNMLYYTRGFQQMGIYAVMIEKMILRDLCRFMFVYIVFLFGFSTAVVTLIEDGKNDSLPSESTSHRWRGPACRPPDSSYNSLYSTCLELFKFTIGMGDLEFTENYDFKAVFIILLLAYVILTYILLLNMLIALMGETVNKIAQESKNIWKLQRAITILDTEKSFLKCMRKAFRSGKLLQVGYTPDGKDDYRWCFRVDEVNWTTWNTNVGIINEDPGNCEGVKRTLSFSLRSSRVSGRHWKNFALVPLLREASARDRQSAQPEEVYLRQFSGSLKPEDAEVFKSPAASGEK
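TRPV1-expressing cells were cultured overnight at 35.5C and loaded with Fluo-8 calcium dye for 40 to 90 min at room temperature. After a 10 s baseline, compound was added and calcium influx was read kinetically for 3 min (ex 480/em 520 nm).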
Giardia killer = kills Giardia lamblia | hit rate 0.15% among 340,000 | activity change, % at 7.66 µM, hits read low | AID 540267 | Giardia lamblia trophozoite viability; in the data active means activity change below about -80%; inconclusive means between about -30% and that limit;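 further: parasites exposed to compound for two days anaerobically before the ATP read; on the % scale 0 is the no-effect control and ±100 the full control effect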
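Giardia trophozoites, 100 cells per well, were exposed to compounds for 48 hrs at 37 deg C under anaerobic conditions; viability was then read as ATP content by bioluminescence after 15-30 min at room temperature.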
FUS yeast rescue = rescues growth of FUS-expressing yeast; S. cerevisiae FUS-expressing, growth rescue, OD600, 24 h; Potency, µM (series often up to 76.6 µM), most hits filed as activators; hit rate 0.24% among 390,000;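 further: potency means the concentration at half of the fitted maximal effect; plate controls were DMSO vehicle for no effect and reference control for full effect; nearly all actives have a fitted effect of over 55% in size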
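Absorbance at 600 nm, taken 24hr after compound addition, measured rescue of FUS-yeast growth at 30C. Induction used 2% galactose with seeding at OD 0.005. Controls: CP55940 from 92uM final, DMSO only.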
TRPV1 ag = activates the human vanilloid receptor TRPV1. Q8NER1. TRPV1-expressing cells, Fluo-8 calcium influx, agonist mode. activation, % at 8.33 µM. hit rate 0.19% among 320,000; in the data active means activation above about 80%; inconclusive means between about 30% and that limit; further: 0% is about no effect
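TRPV1-expressing cells were cultured overnight at 35.5C and loaded with Fluo-8 calcium dye for 40 to 90 min at room temperature. After a 10 s baseline, compound was added and calcium influx was read kinetically for 3 min (ex 480/em 520 nm).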
ELG1 repair inh = ELG1-dependent DNA repair inhibition; HEK293T ELG1-luciferase reporter, luminescence, 16 h; DNA damage induced by 5-fluorouridine; Potency, µM (top dose mostly 46.1 µM), without a hit: at the top dose activity change, negative = inhibition, most hits filed as inhibitors; hit rate 2.3% among 330,000; AID 504467; further: potency means the concentration at half of the fitted maximal effect; on the % scale 0 is the no-effect control and ±100 the full control effect; nearly all actives have a fitted effect of over 55% in size
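Reporter activity after DNA damage by 5-fluorouridine is monitored. Compound-treated cells incubate 16 hr at 37 °C, then ONE-Glo is added for 30 min before luminescence reading.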
The depositor's hits bear a star; i = inactive; ? = inconclusive; nt = not tested or not shown. A selection: hits, their analogues and other compounds. The true share with any hit is near 2.3%. Unless noted, the call rests on the fitted dose curve; in most records, active means well fitted curve in the direction sought with a large enough effect; inconclusive means small, poorly fitted or top-dose-only effect, or another doubt; inactive means no such curve, though single readings can be large; an effect the other way counts as inactive or inconclusive.

SMILES | TRPV1 PAM | Giardia killer | FUS yeast rescue | TRPV1 ag | ELG1 repair inh
C=CC[n+]1ccc(/C=C2\C=Cc3cc(C)ccc3N2CC)c2ccccc21 | -8 | 23 | i | -1 | 1.3µM*
Cc1cc(NC(=O)CSc2cc(Cl)ccc2Cl)n(-c2ccccc2)n1 | 0 | 2 | i | -2 | 26µM*
O=C(c1cccn1-c1nnc(N2CCCC2)s1)N1CCN(c2ccccc2)CC1 | nt | nt | i | nt | nt
CC(C)(C)c1ccc(S(=O)(=O)NC(=O)C2(C)CCN2C(=O)C2(c3ccccc3)CC2)cc1 (stereo not drawn) | nt | nt | i | nt | nt
COc1ccc(S(=O)(=O)N2CCOC2CNC(=O)C(=O)NCCc2c[nH]c3ccccc23)cc1 (stereo not drawn) | 22 | 0 | ? | -5 | ?
Cc1cc(C)n(C(=O)/C(C#N)=N/Nc2cc(Cl)cc(Cl)c2)n1 | 3 | -15 | i | -2 | 16µM*
COc1ccccc1N(C)S(=O)(=O)c1ccc(C(=O)N2CCCc3ccccc32)cc1 | -2 | -22 | ? | 17 | 15µM*
CCOc1ccccc1NC(=O)C(=O)NCC(c1cccnc1)N1CCN(c2ccccc2)CC1 (stereo not drawn) | nt | nt | i | nt | nt
CC(NC(=O)Cn1ncc(Cl)c(Cl)c1=O)C12CC3CC(CC(C3)C1)C2 (stereo not drawn) | 1 | -14 | i | 4 | 18µM*
CCc1c(C)nc2ncnn2c1N1CCC(C(=O)Nc2ccccc2)CC1 | -7 | 11 | i | -1 | 21µM*
CCOC(=O)C(=Cc1ccc(-n2cncn2)cc1)C(=O)OCC | 7 | -12 | i | 1 | 18µM*
CN(C)c1ccc(-c2nc(-c3ccncc3)no2)cc1[N+](=O)[O-] | nt | nt | i | nt | nt
O=C(CCCCCNc1nc(=S)[nH]c2ccccc12)NCCc1ccc(Cl)cc1 | 0 | 17 | i | -1 | 0%
COc1ccc(C(C(=O)NCc2ccccc2)N(C(=O)c2snc(C(N)=O)c2N)c2ccccc2OC)cc1 (stereo not drawn) | -6 | -1 | i | 3 | 18µM*
NC(=O)c1ccccc1NC(=O)Cn1nc(Cc2cccnc2)c2ccccc2c1=O | nt | nt | i | nt | nt
CCC1CCCCN1S(=O)(=O)c1ccc(NC(=O)c2cccs2)cc1 (stereo not drawn) | 0 | 3 | i | ? | 21µM*
COc1ccccc1N1CCN(c2ncnc3sc(C(=O)NCC4CCCO4)c(C)c23)CC1 (stereo not drawn) | -5 | 9 | i | 23 | 9.2µM*
C[C@H]1O[C@@H](O[C@H]2[C@@H](O)C[C@H](O[C@H]3[C@@H](O)C[C@H](O[C@H]4CC[C@@]5(C)[C@H](CC[C@@H]6[C@@H]5C[C@@H](O)[C@]5(C)[C@@H](C7=CC(=O)OC7)CC[C@]65O)C4)O[C@@H]3C)O[C@@H]2C)C[C@H](O)[C@@H]1O | 0 | 42 | i | 8 | 0.16µM*
COc1ccc(NC(=O)/C(Cl)=C(/Cl)S(=O)Cc2ccccc2Cl)cn1 (stereo not drawn) | -5 | -12 | i | 6 | 15µM*
CCc1cccc(NC(=O)CC2Oc3ccc(C)cc3NC2=O)c1 (stereo not drawn) | nt | nt | i | nt | nt
COc1ccccc1C(=O)Nc1nc(-c2ccc(S(=O)(=O)N3CCOCC3)cc2)cs1 | -16 | -11 | ? | ? | 5.2µM*
Cc1nn(-c2ccccc2)c(Cl)c1/C=N/NC(=O)c1cccc(S(=O)(=O)N2CCCC2)c1 | 1 | -14 | i | -6 | 13µM*
Cc1ccc(C(=O)Nc2nnc(S(=O)(=O)N3CCc4ccccc43)s2)cc1 | nt | nt | i | nt | nt
Cc1ccc(Cn2c(C(=O)O)c(CNCc3ccccc3Cl)c3ccc(C)cc32)cc1 | nt | nt | i | nt | nt
O=C(NCC(c1ccco1)N1CCN(c2ccccc2F)CC1)c1ccc2c(c1)OCO2 (stereo not drawn) | -21 | 12 | i | 26 | 13µM*
CCCCn1c(N)c(N(CCOC)C(=O)c2oc3ccc(Br)cc3c2C)c(=O)[nH]c1=O | nt | 4 | 16µM* | nt | nt
Cc1ccc(C)c(NC(=O)CN2C(=O)C3(SCC(=O)N3c3ccc(C)c(C)c3)c3ccccc32)c1 (stereo not drawn) | nt | nt | i | nt | nt
COc1cccc(NC(=O)CSc2nc3cc(OC)c(OC)cc3c3nc(-c4ccccc4)nn23)c1 | nt | nt | i | nt | nt
Cc1ccc(C)c(Cn2c(=O)n(Cc3ccco3)c(=O)c3oc4ccccc4c32)c1 | nt | nt | i | nt | nt
